Source: the OligoGym collection

target: DHX35; assay: pooled miR-30 sensor sort-seq; sequence = guide strand; conditions: shRNA
Also: reference of the scale not given here.

Row | Sequence | sensor-assay potency score (higher = more potent)
1 | TAAGGGTTGTAAACAACCGTTG | -0.768
2 | TAGAATGAAACCTCGCTGCATT | -0.528
3 | TTGTAAACAACCGTTGTCCCAG | -0.562
4 | TAACACAAAACAGCGCACGAGT | -0.967
5 | TAAAATATGATTCCTAAGCTTG | -0.148

target: DICER1; assay: as above; conditions: shRNA

Row | Sequence | sensor-assay potency score (higher = more potent)
6 | TTAAAGTAGAATCTCTTTCTTT | 0.229
7 | TTATTCTTGAATCTGTAGTTGA | 0.19
8 | TAGATTGAACATAGGATCGATA | -1.08
9 | TGTAACTTCGACCAACACCTTT | -0.933
10 | TTCCACAGTGACTCTGACCTTC | 0.615
11 | TTATTTTGTCTGTATCCGCTAA | -0.197
12 | TTGTTTTATAATATTCTGCAAA | -0.989
13 | TTTTCTTTACAAAAGCTCCTGA | 0.34
14 | TATAAATCTGATATGTTCCTGA | 0.759
15 | TTAGATTGAACATAGGATCGAT | 0.532
16 | TTTGATTGTAAGAAAGACCATT | -0.387
17 | TTGACCAAGAACACCGTCCTTT | 0.276

target: DIRAS3; assay: as above; conditions: shRNA

Row | Sequence | sensor-assay potency score (higher = more potent)
18 | TTCCACTCCATCGCACAGGTGG | -0.748
19 | TTACAGTCCAAACAACAGCACA | -1.35
20 | TATACGTATTGACAACATGGAT | -1.16
21 | TAACATAGTGAAATGAGTCCAC | 0.953
22 | TTGCCGTCGCCACTCTTGCTGT | -1.2
23 | TACTTTAAATACATCATGCTAC | -0.338
24 | TAATCTCTGATCTTCCTGTGGG | 0.371
25 | TACATCATGCTACATTTTGTTC | -1.42
26 | TTGTTACCTTTGATCTTGCAGA | -0.643
27 | TTTAAATACATCATGCTACATT | -0.644
28 | TTGTCAAGCAGCTTCTCAGTGG | -0.353

target: DLAT; assay: as above; conditions: shRNA

Row | Sequence | sensor-assay potency score (higher = more potent)
29 | TAGAAAGGTAATAATGAGGTAT | -0.0638
30 | TATCTTATTAAGTTCTTTCCGT | 0.0125
31 | TGATTTTGTCTTATAACTGTGT | 0.275
32 | TTGTGTAAGATCAATCCCTTTC | -0.362
33 | TAATCGCTGTGCAATAACCCGA | -0.457
34 | ATATCTGTGAAGACACCTGTAG | -0.267
35 | TTGCTAAAGAAACAACATCATT | -1.57
36 | TTGGTGATTCTACCATCTGGTC | -1.07
37 | TTTGATTGCATTAATCGCTGTG | 0.738
38 | TTTTTCTACAATGATACAGAGT | -0.634
39 | TATCTGTGAAGACACCTGTAGG | -1.1
40 | TTCATTATCTGCAGGGACCAGT | -0.346
